Results published in PubChem BioAssay (NCI).
Where “and” joins values, the source holds several entries; their conditions need not be identical. Equal entries are not always repeated. The panel holds about 83,000 compounds, 20% with a hit somewhere; the sample as a whole holds those more often.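 For each line, cells grew in 96-well plates with the test compound present at a single concentration for 48 hours.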 A number with no mark means an inactive call. Calls of active or inactive are those of the source. The calls were made as follows: active = growth percent below 10; inactive = the rest.

Columns and labels:
Assay in all cases: NCI-60 one-dose screen, 48 h (100 = growth as untreated, 0 = no growth, -100 = all killed)
Conditions in all cases: 10 µM unless noted
HCT-15 colon = system: HCT-15 colon
HT29 colon = system: HT29 colon
SNB-75 CNS = system: SNB-75 CNS
SNB-19 CNS = system: SNB-19 CNS
U251 CNS = system: U251 CNS
PC-3 prostate = system: PC-3 prostate
SK-MEL-5 melanoma = system: SK-MEL-5 melanoma
UACC-62 melanoma = system: UACC-62 melanoma
LOX IMVI melanoma = system: LOX IMVI melanoma
SK-MEL-28 melanoma = system: SK-MEL-28 melanoma

Row | Structure (SMILES) | growth (HCT-15 colon) | growth (HT29 colon) | growth (SNB-75 CNS) | growth (SNB-19 CNS) | growth (U251 CNS) | growth (PC-3 prostate) | growth (SK-MEL-5 melanoma) | growth (UACC-62 melanoma) | growth (LOX IMVI melanoma) | growth (SK-MEL-28 melanoma)
1 | O=C(O)c1ccc(=O)[nH]c1 | 97.5% and 103% | 109% and 97.7% | 101% and 91.6% | 94.4% and 102% | 97.5% and 91% | 103% and 90.1% | 101% and 100% | 88.7% and 98.6% | 103% and 93.4% | 106% and 110%
2 | O=C(NC1=NCC[Se]1)c1ccccc1O | 82% | 92.1% | 67.3% | 68.5% | 44% | 54.9% | 80.9% | 76.2% | 42.9% | 61.3%
3 | O=P1(N(CCCl)CCCl)NCCCO1 (centres undefined) | 106% | 102% | 102% | 102% | 96.8% | 106% | 103% | 94.4% | 104% | 114%
4 | C[Se]/C=C1/C(=O)N(c2c(Cl)cccc2Cl)c2ccccc21 | 45.7% | 7.79% (active) | -30.8% (active) | 32.6% | 25.1% | 31.3% | 38.9% | 27.8% | 17.7% | 8.1% (active)
5 | COc1ccc2c(c1)c(-c1nc(-c3cn(C)c4ncccc34)cs1)cn2CCCCN1CCOCC1 | -42.1% (active) | -87.8% (active) | 43.6% | 35.1% | -55.3% (active) | 31.3% | 14.5% | 3.59% (active) | -78.8% (active) | -93.5% (active)
6 | COc1ccc(C(C#N)C(C)=O)cc1 (centres undefined) | 95% | 88.7% | 82.1% | 105% | 106% | 103% | 102% | 97.6% | 98.1% | 115%
7 | NC(N)=NC(N)=Nc1ccc(Cl)cc1 | 108% | 97.8% | 77.1% | 105% | 113% | 89.5% | 108% | 111% | 110% | 98.9%
8 | CCCCCCCCCCCCCCCC[n+]1ccccc1 | 17.1% and 15.2% | -68.2% (active) and -58.8% (active) | -77.3% (active) and -40.5% (active) | -88.4% (active) and -62.6% (active) | -90.4% (active) and -76.3% (active) | -48.7% (active) and -80.9% (active) | -100% (active) and -94.8% (active) | -68% (active) and -46.2% (active) | -72.9% (active) and -79.8% (active) | -55% (active) and -30.7% (active)
9 | O=C(O)C(Br)CBr (centres undefined) | 90.8% | 97.6% | 89.5% | 107% | 97% | 94.3% | 98.8% | – | 94.3% | 110%
10 | Cc1nnc([S-])o1.[Au+].c1ccc([PH+](c2ccccc2)c2ccccc2)cc1 | 8.98% (active) | 61.1% | 29.3% | 29.2% | 10.1% | 57.7% | 26.7% | 21.3% | 13.2% | 32.8%
11 | N#CCCc1ccccc1 | 98.3% | 104% | 86.3% | 97.7% | 105% | 108% | 99.6% | 97.2% | 102% | 108%
12 | CNC(=O)CCl | 101% | 102% | 96% | 104% | 94.7% | 94.6% | 96.4% | 96.1% | 100% | 107%
13 | C[C@@]12CCCc3coc(c31)C(=O)c1cc3c(cc12)C(=O)C1=C(NCCS1(=O)=O)C3=O | 8.66% (active) | -4.92% (active) | -87.5% (active) | -68.8% (active) | -61% (active) | -6.62% (active) | -98% (active) | -68% (active) | -42.7% (active) | -9.02% (active)
14 | COc1cc(C=C2C(=O)NC(=O)NC2=O)ccc1O | 103% | 99.2% | 96% | 96.7% | 98.7% | 103% | 109% | 92.7% | 102% | 131%
15 | CC(=O)C(N)Cc1ccccc1 (centres undefined) | 103% | 103% | 86.7% | 99.3% | 84.2% | 83.6% | 107% | 92.6% | 95.1% | 114%
16 | COc1cc(-c2ccc(N)c(OC)c2)ccc1N | 110% | 97.5% | 76.9% | 102% | 99.2% | 105% | 105% | – | 88.9% | 111%
17 | COC[C@H]1OC(=O)c2coc3c2[C@@]1(C)C1=C(C3=O)[C@@H]2CCC(=O)[C@@]2(C)C[C@H]1OC(C)=O | 53.8% | 34.4% | -21% (active) | 66.2% | 70.5% | – | -16.9% (active) | 15.7% | 54.3% | –
18 | CO[C@@H]([CH2][Hg][O]C(=O)c1ccccc1)[C@@H]([CH2][Hg][O]C(=O)c1ccccc1)OC | -93.1% (active) | 95.7% | 85.6% | 96.5% | 93.3% | 88.7% | 86.5% | 95.2% | 36% | 112%
19 | Cc1cc[c-]cc1.Fc1c[c-]c(-c2ccccn2)c(F)c1.N#CCC[PH+](CCC#N)c1ccccc1.[Pt+2] | 22.1% | 37.2% | 49.9% | 62.3% | 56.9% | 29.4% | 68.6% | 9.83% (active) | -2.55% (active) | 42.7%
20 | O=C1C=C(N2CC2)c2ccccc2C1=O | 79.6% | 73.4% | 90.2% | 82.7% | 65.3% | 44.3% | 59.7% | 97.8% | 39% | 111%
21 | COc1cc(C2C3=C(CCCC3=O)N(CCO)c3cc4c(cc32)CCC4)cc(OC)c1OC (centres undefined) | 89.2% | 71.7% | 99.5% | 87.3% | 88.3% | 80.7% | 87.1% | 67.7% | 80.4% | 96.9%
22 | CCOC(=O)c1cncn1C(C)c1ccccc1 (centres undefined) | 106% | 95.1% | 94.3% | 106% | 100% | 97.9% | 102% | 100% | 101% | 114%
23 | COc1c(O)cc2c(c1OC)-c1ccc(SC)c(=O)cc1C(NC(C)=O)CC2 (centres undefined) | -40.6% (active) | -18.9% (active) | -13.2% (active) | 18.5% | 5.68% (active) | – | -28.2% (active) | 18.6% | 15.4% | –
24 | CC(C)CCC1C(=O)NC(=O)NC1=O | 101% | 98.4% | 104% | 115% | 97.6% | 98% | 103% | 96.7% | 104% | 101%
25 | CN(C)C(=S)SSC(=S)N(C)C | 93.9% and 113% | 61.1% and 92.2% | 109% and 104% | 98.7% and 98.8% | 81.2% and 75.7% | 75.5% and 91.1% | 82% | 97.4% and 96.2% | 104% and 108% | 116% and 114%
